# Test results as given in the supplement of paper PMC6555819.
# What was measured:
# Assay in all cases: PBM binding z-score (relative to random genomic background probes); higher = stronger binding; sequences stand for … in GC…GCGATTGACAGCGTAGAATGAAGG
# [1] = tested on: RARb homodimer (NR concentration 270 nM)
# Procedure, shortened: (§1)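 Binding z-scores were set against random background probes. The data came from custom Agilent 4×180K protein-binding microarrays carrying double-stranded probes with 34-nt variable regions, incubated 1 h with ligand-free nuclear receptor dimers. Partner-specific antibodies detected binding, and scanned fluorescence was regression-normalized.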
# [2] = tested on: RARg:RXRa (NR concentration 270 nM, RXRa partner concentration 90 nM)
# Procedure, shortened: as §1
# [3] = tested on: RARg homodimer (NR concentration 270 nM)
# Procedure, shortened: as §1
# [4] = tested on: RXRa DBDmut IVT, anti-RXR (DBD mutation: RXRa K156A/R161A, NR concentration 90 nM)
# Procedure, shortened: as §1
# [5] = tested on: RXRa homodimer (NR concentration 180 nM)
# Procedure, shortened: as §1
# [6] = tested on: THRa:RXRa (NR concentration 90 nM, RXRa partner concentration 90 nM)
# Procedure, shortened: as §1
# [7] = tested on: THRa homodimer (NR concentration 90 nM)
# Procedure, shortened: as §1
# [8] = tested on: VDR homodimer (NR concentration 270 nM)
# Procedure, shortened: as §1
sequence,measurement,setting,value
TTACCAAGGTGAGCTGAGGTCGTTTATCCAACTC,PBM binding z-score,[1],1.47
same,PBM binding z-score,[2],1.08
same,PBM binding z-score,[3],0.862
same,PBM binding z-score,[4],0.292
same,PBM binding z-score,[5],1.27
same,PBM binding z-score,[6],4.58
same,PBM binding z-score,[7],2.09
same,PBM binding z-score,[8],2.23
CCTTACGGGTCAAGATTATAGCACGGGTGGTACG,PBM binding z-score,[1],2.79
same,PBM binding z-score,[2],4.4
same,PBM binding z-score,[3],4.24
same,PBM binding z-score,[4],0.558
same,PBM binding z-score,[5],5.02
same,PBM binding z-score,[6],2.02
same,PBM binding z-score,[7],0.000143
same,PBM binding z-score,[8],0.658
ACTAGCAGCCCAAGGGTCACTCAAGATTAGTCCG,PBM binding z-score,[1],3.74
same,PBM binding z-score,[2],3.55
same,PBM binding z-score,[3],3.23
same,PBM binding z-score,[4],0.283
same,PBM binding z-score,[5],3.67
same,PBM binding z-score,[6],2.45
same,PBM binding z-score,[7],0.307
same,PBM binding z-score,[8],0.863
CCTGCTAGGTCATGGGCAGCTAATCTACAGTATG,PBM binding z-score,[1],2.79
same,PBM binding z-score,[2],4.04
same,PBM binding z-score,[3],4.39
same,PBM binding z-score,[4],1.05
same,PBM binding z-score,[5],2.83
same,PBM binding z-score,[6],2.89
same,PBM binding z-score,[7],0.639
same,PBM binding z-score,[8],-0.0786
CTCGAAAGGTCGTGCTCTGGTGAGTATACCAAAC,PBM binding z-score,[1],2.73
same,PBM binding z-score,[2],4.35
same,PBM binding z-score,[3],3.14
same,PBM binding z-score,[4],2.01
same,PBM binding z-score,[5],4.69
same,PBM binding z-score,[6],2.61
same,PBM binding z-score,[7],0.441
same,PBM binding z-score,[8],0.997
CAGCCTAGGTCAGCGCCAGTATAGGAGGAACGTT,PBM binding z-score,[1],2.6
same,PBM binding z-score,[2],2.85
same,PBM binding z-score,[3],4.04
same,PBM binding z-score,[4],0.449
same,PBM binding z-score,[5],1.55
same,PBM binding z-score,[6],2.05
same,PBM binding z-score,[7],0.498
same,PBM binding z-score,[8],-0.621
CCTACCGGGCCACGAAAGGTCATTGATTCAGTGA,PBM binding z-score,[1],4.84
same,PBM binding z-score,[2],4.67
same,PBM binding z-score,[3],4.47
same,PBM binding z-score,[4],0.0824
same,PBM binding z-score,[5],4.98
same,PBM binding z-score,[6],4.19
same,PBM binding z-score,[7],1.46
same,PBM binding z-score,[8],2.22
